Experimental data: PubChem BioAssay AID1159580 (chemical genetic matrix, 2015)
Values joined by “and” are separate entries in the source; they are usually repeats but may differ in a detail not shown here. Identical values can stand only once. Out of some 5,500 compounds screened, about 2,000 (36%) were called active. Not shown: some 18% with an inconclusive outcome. Rule as the data show it: active = normalized growth mostly below about 0.91 (no sharp cut-off); inconclusive = no clear call, values can overlap the other calls; inactive = mostly above about 0.92. Some of the results follow.

Assay: chemical genetic growth profiling, strain panel (AID 1159580);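 also: tested at 20 µM; growth read once vehicle control cultures reached saturation at 30 °C; 1 = growth at the plate median or of vehicle wells; lower values mean less growth of the strain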
Conditions: S. cerevisiae deletion strains, growth OD

Measured: normalized growth

CC12CCC3C(CC3(C)C)C(C)(CCC1=O)O2 (stereo unspecified)
inactive: locus YAL021C, strain ccr4, hits give low values 1.04 | locus YAL026C, strain drs2, hits give low values 1.01 | locus YAL030W, strain snc1, hits give low values 0.994 | locus YBL061C, strain skt5, hits give low values 0.99 | locus YBR009C, strain hhf1, hits give low values 1.01 | locus YBR021W, strain FUR4, hits give low values 1.01 | locus YBR023C, strain chs3, hits give low values 0.996 | locus YBR171W, strain sec66, hits give low values 0.985 | locus YBR229C, strain ROT2, hits give low values 1.01 | locus YBR231C, strain swc5, hits give low values 0.983 | locus YBR279W, strain paf1, hits give low values 1.02 | locus YCL011C, strain gbp2, hits give low values 1.01 | locus YCL016C, strain dcc1, hits give low values 1.01 | locus YCL029C, strain bik1, hits give low values 1.03 | locus YCL061C, strain MRC1, hits give low values 1.01 | locus YCL069W, strain vba3, hits give low values 1 | locus YCR088W, strain abp1, hits give low values 0.981 | locus YDL005C, strain med2, hits give low values 0.972 | locus YDL035C, strain GPR1, hits give low values 1.01 | locus YDL040C, strain nat1, hits give low values 0.99 | locus YDL074C, strain BRE1, hits give low values 1.07 | locus YDL101C, strain DUN1, hits give low values 1.02 | locus YDL185W, strain tfp1, hits give low values 1.02 | locus YDL192W, strain arf1, hits give low values 1.01 | locus YDR001C, strain nth1, hits give low values 0.986 | locus YDR069C, strain doa4, hits give low values 1.01 | locus YDR101C, strain arx1, hits give low values 0.983 | locus YDR137W, strain rgp1, hits give low values 0.977 | locus YDR159W, strain sac3, hits give low values 0.982 | locus YDR162C, strain NBP2, hits give low values 1.03 | locus YDR195W, strain ref2 0.934 | locus YDR297W, strain sur2, hits give low values 1.01 | locus YDR318W, strain mcm21, hits give low values 1.03 | locus YDR334W, strain swr1, hits give low values 1 | locus YDR335W, strain msn5, hits give low values 1 | locus YDR388W, hits give low values 1.01 | locus YDR392W, strain spt3, hits give low values 0.939 | locus YDR502C, strain sam2, hits give low values 1.04 | locus YEL003W, strain gim4, hits give low values 0.995 | locus YEL037C, strain rad23, hits give low values 1.01 | locus YEL061C, strain CIN8 (second series), hits give low values 0.992 | locus YEL061C, strain CIN8, hits give low values 1.01 | locus YER015W, strain faa2, hits give low values 1 | locus YER016W, strain bim1, hits give low values 0.988 | locus YER110C, hits give low values 1.02 | locus YER111C, strain swi4, hits give low values 0.987 | locus YER155C, strain BEM2 (second series), hits give low values 0.967 | locus YER155C, strain BEM2, hits give low values 1.01 | locus YER167W, strain BCK2, hits give low values 1 | locus YFR010W, strain ubp6, hits give low values 1.01 | locus YGL078C, strain dbp3, hits give low values 1.01 | locus YGL086W, strain mad1, hits give low values 1.01 | locus YGL167C, strain pmr1, hits give low values 0.99 | locus YGL173C, strain kem1, hits give low values 0.999 | locus YGL227W, strain vid30, hits give low values 0.989 | locus YGL240W, strain doc1, hits give low values 0.943 | locus YGL248W, strain PDE1, hits give low values 1.05 | locus YGL253W, strain hxk2, hits give low values 1.02 | locus YGR078C, strain PAC10, hits give low values 1.04 | locus YGR135W, strain pre9, hits give low values 1.05 | locus YGR252W, strain gcn5, hits give low values 1.07 | locus YHR013C, strain ard1, hits give low values 1.01 | locus YHR027C, strain rpn1, hits give low values 0.988 | locus YHR030C, strain SLT2, hits give low values 1.01 and 1.05 | locus YHR079C, strain IRE1 (second series), hits give low values 1.02 | locus YHR079C, strain IRE1, hits give low values 1.03 | locus YHR094C, strain hxt1, hits give low values 1.01 | locus YHR129C, strain ARP1, hits give low values 1.01 | locus YHR142W, strain chs7, hits give low values 1 | locus YHR200W, strain rpn10, hits give low values 1.02 | locus YIL066C, strain RNR3, hits give low values 1.01 | locus YIL073C, strain SPO22, hits give low values 1.08 | locus YIL125W, strain kgd1, hits give low values 1 | locus YIR030C, strain dcg1, hits give low values 1.02 | locus YJL092W, strain hpr5, hits give low values 0.997 | locus YJL095W, strain BCK1 (second series), hits give low values 1.01 | locus YJL095W, strain BCK1, hits give low values 1.06 and 1.04 | locus YJL115W, strain asf1, hits give low values 0.976 | locus YJL129C, strain trk1, hits give low values 0.991 | locus YJL134W, strain LCB3, hits give low values 1.02 | locus YJL154C, strain vps35, hits give low values 0.991 | locus YJL164C, strain tpk1, hits give low values 1.04 | locus YJL166W, strain qcr8, hits give low values 0.984 | locus YJL168C, strain set2, hits give low values 1.01 | locus YJL187C, strain SWE1 (second series), hits give low values 1.04 | locus YJL187C, strain SWE1, hits give low values 1
